This passage reports composite z-score and z-score results from PubChem BioAssay.

Active and inactive are the calls of the source.

The nature of test [1]: small molecules captured by biotinylated probe aFSTL3 – biochemical, small-molecule microarray, fluorescence 635/667, stem cell growth factor project, primary screen (AID 1064).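 Further: measures binding of the biotinylated anti-FSTL3 antibody to printed compounds.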 The conditions noted are these: higher = more signal.
Test [2] can be described thus: binders from COS7 lysate, DM2A8 probe, primary screen, torsin A project, cell lysate, small-molecule microarray, fluorescence 635/667 (AID 1065). The conditions noted are these: higher = more signal, COS7 lysate expressing mutant human TOR1A.
Test [3] can be described thus: small molecules captured by biotinylated probe aFGF2 – biochemical, small-molecule microarray, fluorescence 635/667, stem cell growth factor project, primary screen (AID 1067).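 Further: measures binding of biotinylated aFGF2 protein to printed compounds on slides; z-score merges feature fluorescence and signal-to-noise across triplicate slides.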 To be noted: higher = more signal.
The nature of test [4]: small molecules captured by biotinylated probe aFGF10 – biochemical, small-molecule microarray, fluorescence 635/667, stem cell growth factor project, primary screen (AID 1071).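 Further: score merges 667 nm spot intensity and signal to noise from triplicate slides.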 To be noted: higher = more signal.
Test [5] has as its target Neurogenic locus notch homolog protein 2 (Homo sapiens) (UniProt Q04721). In words: small molecules binding Notch2 protein – biochemical, small-molecule microarray, 635 nm fluorescence, stem cell growth factors, primary screen (AID 1073). The conditions noted are these: higher = more signal.
Test [6] addresses Pro-neuregulin-1, membrane-bound isoform (Homo sapiens) (UniProt Q02297). In words: small molecules binding neuregulin-1 protein – biochemical, small-molecule microarray, fluorescence 635/667, psychiatric disease protein project, primary screen (AID 1075).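 Further: score combines 667 nm spot fluorescence with signal to noise.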 The conditions noted are these: NRG1 binding, 635 nm fluorescence, higher = more signal.
Test [7] deals with Neuregulin-1 EGF-like domain. In words: small molecules binding NRG1 EGF domain – biochemical, small-molecule microarray, 635 nm fluorescence, primary screen (AID 1081).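 Further: binding of the protein to compounds printed on small-molecule microarray slides.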 To be noted: higher = more signal.
Test [8] is described as follows: FRG1 expression reporter modulators in myotubes – cell-based, C2C12 myotubes, firefly/Renilla luciferase, luminescence, FRG1 inhibition for FSHD, primary screen (AID 1084). To be noted: FRG1 promoter luciferase, higher = more signal, called active from +8 up or from −8 down.
Test [9] is described as follows: small molecules captured by biotinylated probe aFST – biochemical, small-molecule microarray, fluorescence 635/667, stem cell growth factor project, primary screen (AID 1086).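 Further: score merges 667 nm fluorescence with signal-to-noise of each printed compound spot.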 To be noted: higher = more signal.
Test [10] in a line: binders of probe aHhip on microarray, primary screen, stem cell growth factor project, biochemical, small-molecule microarray, fluorescence 635/667 (AID 1087).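 Further: score merges spot fluorescence at 667nm with spot signal to noise ratio.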 The conditions noted are these: higher = more signal.
Test [11] deals with PRMT1 (protein arginine N-methyltransferase 1). In words: small molecules binding arginine methyltransferase PRMT1 – biochemical, small-molecule microarray, 635 nm fluorescence, primary screen (AID 1088).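 Further: binding of Prmt1 protein to compounds spotted on small-molecule microarray slides.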 To be noted: higher = more signal.
A short description of test [12]: growth effects on S. cerevisiae YJM789 – YJM789 clinical isolate, OD600, 24 h, basal, primary screen (AID 1089).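 Further: growth of clinical yeast isolate S. cerevisiae YJM 789 seeded 1000 cells per well; test concentration not given here.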 To be noted: higher = more signal, called active from +8 up or from −8 down.
A short description of test [13]: S. pombe growth modifiers, basal conditions – strain 972, OD600, 24 h, no modulator, primary screen (AID 1090).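 Further: basal condition with compound alone and no growth modifier present; test concentration not given here.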 The conditions noted are these: S. pombe 972 growth, higher = more signal, called active from +8 up or from −8 down.
Test [14] can be described thus: budding yeast growth modifiers under rapamycin – strain BY4716, OD600, 96 h, primary screen (AID 1091). Further: test concentration not given here. To be noted: S. cerevisiae BY4716 + rapamycin, higher = more signal, called active from +8 up or from −8 down.
Test [15] deals with Torsin-1A-interacting protein 2 (Homo sapiens) (UniProt Q8NFQ8). In words: small molecules binding lysate-expressed LULL1 – cell lysate, human LULL1 lysate, 635/667 nm fluorescence, primary screen (AID 1092).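 Further: probe is lysate of COS7 cells overexpressing human LULL1; score merges per-feature 667 nm fluorescence with signal-to-noise.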 To be noted: small-molecule microarray, hLULL1 lysate binding, 635 nm fluorescence; higher = more signal.
Chain of Torsin-1A-interacting protein 2 (Homo sapiens) (Q8NFQ8 whole entry, looked up): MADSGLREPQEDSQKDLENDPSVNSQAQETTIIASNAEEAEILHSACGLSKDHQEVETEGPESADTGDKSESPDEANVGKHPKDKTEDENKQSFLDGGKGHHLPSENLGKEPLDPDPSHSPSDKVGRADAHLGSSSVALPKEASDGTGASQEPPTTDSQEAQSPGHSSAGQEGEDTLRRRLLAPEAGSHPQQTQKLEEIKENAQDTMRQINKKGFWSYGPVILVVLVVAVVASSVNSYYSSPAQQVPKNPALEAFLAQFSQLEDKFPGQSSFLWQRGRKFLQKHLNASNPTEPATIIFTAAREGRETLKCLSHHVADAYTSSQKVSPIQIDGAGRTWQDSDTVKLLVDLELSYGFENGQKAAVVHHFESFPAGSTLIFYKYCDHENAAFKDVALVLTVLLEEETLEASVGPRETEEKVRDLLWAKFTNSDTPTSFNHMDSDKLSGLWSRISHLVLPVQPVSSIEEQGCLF
Test [16] can be described thus: optical density change of DRC41 E. coli – strain DRC41, OD650, 24 h, E. coli filamentation project, primary screen (AID 1093).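 Further: MC1000 strain lacking acrAB efflux and sulA so SOS filamentation is blocked; test concentration not given here.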 The conditions noted are these: E. coli DRC41 growth, higher = more signal, called active from +8 up or from −8 down.
Test [17] is described as follows: probe aLefty2 binding to arrayed compounds – biochemical, biotinylated probe, 635/667 nm fluorescence, primary screen (AID 1094).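 Further: score merges spot fluorescence near 667 nm with spot signal-to-noise ratio.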 To be noted: small-molecule microarray, higher = more signal.
Test [18] deals with Noggin (protein binding on small-molecule microarray). Nature of the test: small molecules binding Noggin protein – biochemical, 635/667 nm fluorescence, primary screen (AID 1095).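 Further: score merges 667 nm feature fluorescence with signal to noise over triplicate slides.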 The conditions noted are these: 635 nm fluorescence, higher = more signal.
The target of test [19] is Neurogenic locus notch homolog protein 3 (Homo sapiens) (UniProt Q9UM47). In words: small molecules binding NOTCH3 protein – biochemical, 635/667 nm fluorescence, primary screen (AID 1096). The conditions noted are these: small-molecule microarray, 635 nm fluorescence, higher = more signal.
The nature of test [20]: probe aEGFR binding to arrayed compounds – biochemical, biotinylated probe, 635/667 nm fluorescence, primary screen (AID 1097).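 Further: probe is a biotinylated anti-EGFR antibody binding compounds printed on slides; score combines fluorescence near 667 nm and signal to noise of each spot.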 The conditions noted are these: small-molecule microarray, higher = more signal.

Chain of Neurogenic locus notch homolog protein 2 (Homo sapiens) (Q04721 whole entry, looked up, canonical isoform): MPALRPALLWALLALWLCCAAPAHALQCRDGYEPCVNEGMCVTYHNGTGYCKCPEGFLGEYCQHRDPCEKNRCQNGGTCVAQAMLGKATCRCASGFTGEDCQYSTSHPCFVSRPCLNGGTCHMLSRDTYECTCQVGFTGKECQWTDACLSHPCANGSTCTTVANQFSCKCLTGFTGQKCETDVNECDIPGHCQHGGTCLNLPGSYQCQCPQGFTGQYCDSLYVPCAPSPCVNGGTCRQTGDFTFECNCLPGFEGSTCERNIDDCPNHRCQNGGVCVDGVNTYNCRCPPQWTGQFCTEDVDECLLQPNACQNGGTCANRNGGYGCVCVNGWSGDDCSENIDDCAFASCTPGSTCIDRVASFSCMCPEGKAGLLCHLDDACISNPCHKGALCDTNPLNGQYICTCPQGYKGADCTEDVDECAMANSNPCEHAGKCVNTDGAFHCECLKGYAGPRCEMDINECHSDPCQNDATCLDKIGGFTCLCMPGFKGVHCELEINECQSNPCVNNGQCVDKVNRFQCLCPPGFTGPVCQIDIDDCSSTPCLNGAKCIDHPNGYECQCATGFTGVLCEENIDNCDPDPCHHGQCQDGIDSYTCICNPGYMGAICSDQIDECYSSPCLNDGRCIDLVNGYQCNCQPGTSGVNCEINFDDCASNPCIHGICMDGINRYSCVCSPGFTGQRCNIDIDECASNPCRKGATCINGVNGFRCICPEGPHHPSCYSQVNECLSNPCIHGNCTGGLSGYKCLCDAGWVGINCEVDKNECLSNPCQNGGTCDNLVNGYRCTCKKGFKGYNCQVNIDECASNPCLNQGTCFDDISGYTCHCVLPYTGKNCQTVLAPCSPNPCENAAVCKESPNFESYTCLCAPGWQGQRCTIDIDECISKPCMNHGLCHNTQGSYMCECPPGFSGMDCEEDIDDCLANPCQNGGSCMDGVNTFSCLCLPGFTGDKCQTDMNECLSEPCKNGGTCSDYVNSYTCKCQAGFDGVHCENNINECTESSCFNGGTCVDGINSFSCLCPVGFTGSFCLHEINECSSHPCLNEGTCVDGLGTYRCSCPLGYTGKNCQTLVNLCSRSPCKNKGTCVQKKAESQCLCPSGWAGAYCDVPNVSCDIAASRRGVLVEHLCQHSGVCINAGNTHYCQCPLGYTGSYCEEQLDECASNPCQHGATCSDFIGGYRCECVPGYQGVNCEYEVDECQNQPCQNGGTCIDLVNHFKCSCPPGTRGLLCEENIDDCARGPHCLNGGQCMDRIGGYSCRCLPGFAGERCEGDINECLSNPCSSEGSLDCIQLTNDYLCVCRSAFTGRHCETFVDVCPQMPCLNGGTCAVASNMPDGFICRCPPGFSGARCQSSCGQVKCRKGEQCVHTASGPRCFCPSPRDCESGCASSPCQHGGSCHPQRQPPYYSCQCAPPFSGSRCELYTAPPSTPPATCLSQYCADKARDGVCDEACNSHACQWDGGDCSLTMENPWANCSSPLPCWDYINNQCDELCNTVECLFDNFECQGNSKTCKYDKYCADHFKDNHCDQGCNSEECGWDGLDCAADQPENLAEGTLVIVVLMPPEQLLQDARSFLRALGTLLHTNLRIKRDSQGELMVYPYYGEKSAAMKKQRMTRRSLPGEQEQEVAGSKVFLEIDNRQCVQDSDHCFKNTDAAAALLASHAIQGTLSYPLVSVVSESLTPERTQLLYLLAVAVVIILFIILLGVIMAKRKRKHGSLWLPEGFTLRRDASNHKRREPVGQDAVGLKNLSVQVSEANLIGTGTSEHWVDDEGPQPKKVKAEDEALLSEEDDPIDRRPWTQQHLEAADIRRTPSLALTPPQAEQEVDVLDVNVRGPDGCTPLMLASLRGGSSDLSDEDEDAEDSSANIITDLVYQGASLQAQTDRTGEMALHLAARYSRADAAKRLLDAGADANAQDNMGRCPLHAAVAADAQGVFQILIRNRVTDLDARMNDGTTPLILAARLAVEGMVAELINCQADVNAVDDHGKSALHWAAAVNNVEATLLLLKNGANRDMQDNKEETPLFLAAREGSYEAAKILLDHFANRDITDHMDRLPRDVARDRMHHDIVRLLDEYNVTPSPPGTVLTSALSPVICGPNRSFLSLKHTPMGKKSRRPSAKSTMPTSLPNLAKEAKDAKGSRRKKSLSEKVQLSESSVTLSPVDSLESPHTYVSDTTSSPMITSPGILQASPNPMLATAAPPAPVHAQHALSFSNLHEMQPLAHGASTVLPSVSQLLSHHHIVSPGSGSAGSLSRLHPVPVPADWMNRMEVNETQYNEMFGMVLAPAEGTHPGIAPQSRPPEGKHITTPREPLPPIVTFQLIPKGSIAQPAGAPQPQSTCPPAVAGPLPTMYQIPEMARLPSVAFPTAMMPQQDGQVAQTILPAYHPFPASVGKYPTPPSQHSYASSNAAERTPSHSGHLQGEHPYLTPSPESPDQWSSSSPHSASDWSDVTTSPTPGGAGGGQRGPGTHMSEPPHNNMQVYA
Chain of Pro-neuregulin-1, membrane-bound isoform (Homo sapiens) (Q02297 whole entry, looked up, the tested form may be a part, canonical isoform): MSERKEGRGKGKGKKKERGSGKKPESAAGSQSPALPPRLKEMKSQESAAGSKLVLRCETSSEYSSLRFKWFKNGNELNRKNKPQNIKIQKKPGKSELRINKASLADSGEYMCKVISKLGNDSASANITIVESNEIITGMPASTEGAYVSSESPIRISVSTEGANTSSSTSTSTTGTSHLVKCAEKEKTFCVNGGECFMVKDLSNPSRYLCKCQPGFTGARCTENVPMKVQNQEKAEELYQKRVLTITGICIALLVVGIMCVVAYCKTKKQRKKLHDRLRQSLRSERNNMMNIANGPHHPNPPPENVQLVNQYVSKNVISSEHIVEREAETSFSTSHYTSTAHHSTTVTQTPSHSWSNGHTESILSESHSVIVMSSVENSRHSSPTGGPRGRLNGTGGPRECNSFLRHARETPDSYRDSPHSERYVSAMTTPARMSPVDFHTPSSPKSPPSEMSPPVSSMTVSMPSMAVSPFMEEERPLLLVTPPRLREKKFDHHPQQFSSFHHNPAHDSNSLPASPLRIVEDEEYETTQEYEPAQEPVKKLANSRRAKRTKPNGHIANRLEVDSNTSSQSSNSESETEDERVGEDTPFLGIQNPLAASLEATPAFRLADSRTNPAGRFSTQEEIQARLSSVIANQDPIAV

Regarding `CCOC(=O)C1=CC[C@@H](c2ccc(C(F)(F)F)cc2)N(S(=O)(=O)c2ccc(C)cc2)[C@H]1c1ccccc1`, the composite z-score is 0.371 in test [1]; 1.4 in test [2]; 0.0917 in test [3]; 0.599 in test [4]; 1.38 in [5]; 1.3 in test [6]. Moreover, the composite z-score was 1.25 in test [7]; 1.04 in [9]; -0.0296 in test [10]; 1.49 in test [11]; 2.92 in [15]; 0.285 in [17]. Also, the composite z-score came to 0.496 in [18], 1.05 in [19] and 0.208 in test [20]. In addition, the z-score in test [8] was -0.364 (inactive); in test [12], -0.641 (inactive); in test [13] it was -0.482 (inactive); in test [14], 0.363 (inactive); in test [16], -0.617 (inactive).
Turning to `COc1ccc([Si](C)(C)[C@H]2[C@H](CCO)O[C@@]3(C(=O)N(Cc4ccccc4)c4ccc(N5CCCCC5=O)cc43)[C@@H]2C)cc1`, the composite z-score in test [1] is -0.347; in test [2], 0.455; in test [3] it was -0.0428; in test [4], 0.74; in test [5], 0.333; in test [6], 0.39. In addition, the composite z-score in test [7] was 0.909; in [9] it was -0.227; in test [10], -0.0645; in [11], 1.56; in test [15] it was 1.9; in test [17], -0.17. The values for the composite z-score in test [18], in test [19] and in test [20] were 1.23, 0.932 and -0.123, respectively. Further, the z-score is -2.44 (inactive) in [8]; 0.296 (inactive) in test [12]; -0.158 (inactive) in test [13]; 1.97 (inactive) in test [14]; 0.587 (inactive) in [16].
As for `C#CCN(C/C=C/c1ccccc1)[C@H](CO)c1ccccc1`, the composite z-score in test [1] was -0.565; in [2], 0.484; in test [3], -0.182; in test [4] it was -0.254; in test [5], 0.261; in test [6], -0.516. In addition, the composite z-score is -0.0706 in test [7]; 0.288 in [9]; 0.0156 in [10]; -0.019 in test [11]; 0.0638 in test [15]; -0.319 in test [17]. Moreover, the values for the composite z-score in test [18], in [19] and in test [20] were 1.12, 0.39 and -0.215, respectively. Moreover, the z-score in [8] is -0.786 (inactive); in [12] it was -3.99 (inactive); in test [13] it was -21.4 (active); in [14], -1.64 (inactive); in test [16], 0.408 (inactive).
Regarding `COc1cc(CO)cc(I)c1O[C@H]1C=C(C(=O)NCCO)C[C@@H](N(C(=O)c2cc3ccccc3oc2=O)C2CCCCCC2)[C@@H]1O`, the composite z-score in test [1] is -0.386; in test [2], 0.419; in [3], -0.0935; in [4] it was 0.661; in test [5], 0.511; in test [6], -0.19. Moreover, the composite z-score in test [7] is -0.52; in test [9], -0.0938; in test [10], 0.0646; in test [11], -0.446; in test [15], -0.188; in [17] it was -0.198. Also, the composite z-score in test [18] was 0.437; in test [19] it was 0.383; in test [20], -0.207. For the same molecule, the z-score is -0.738 (inactive) in test [8]; -0.13 (inactive) in [12]; -1.59 (inactive) in test [13]; -1.26 (inactive) in test [14]; 1.86 (inactive) in test [16].
Regarding `CC(C)Cc1ccc(CN2CC[C@@H](N)C2)cc1`, the composite z-score is -0.103 in [1]; -0.816 in test [2]; -0.219 in [3]; -0.711 in test [4]; -1.3 in [5]; -0.505 in [6]. For the same molecule, the composite z-score is -1.11 in [7]; -0.635 in test [9]; -0.0193 in test [10]; -1.05 in test [11]; -1.26 in [15]; -0.119 in [17]. Besides, the composite z-score in test [18] is -0.707; in test [19], -0.462; in test [20], -0.336. In addition, the z-score in test [8] is -0.132 (inactive); in test [12] it was -1.18 (inactive); in test [13], -21.4 (active); in test [14], -4.81 (inactive); in test [16] it was -4.43 (inactive).
For `C=CC[C@@]1(C(=O)N2CCCCC2)N=C(c2ccc(OCCCO)cc2)O[C@@H]1c1ccccc1N=[N+]=[N-]`, the composite z-score in test [1] was 0.292; in [2], -0.0912; in [3] it was -0.0198; in test [4] it was 0.555; in [5] it was 1.55; in test [6] it was 1.4. Also, the composite z-score in [7] is 1.23; in [9], 0.833; in [10], -0.0618; in test [11], 1.54; in [15] it was 3.23; in test [17], 0.286. The values for the composite z-score in [18], in test [19] and in [20] were 0.564, 1.13 and 0.14, respectively. Moreover, the z-score was -0.546 (inactive) in [8]; -0.989 (inactive) in test [12]; -0.577 (inactive) in test [13]; 1.13 (inactive) in test [14]; 1.07 (inactive) in test [16].
Consider `CC#CC(=O)Oc1ccc(Br)cc1C=CC(=O)OCC`, for which the composite z-score in test [1] is 0.559; in [2], -0.422; in [3] it was -0.0304; in [4], 0.0178; in test [5], -0.497; in test [6], 0.334. Besides, the composite z-score came to 1.34 in test [7]; 0.375 in [9]; 0.095 in test [10]; 0.162 in test [11]; 1.18 in test [15]; 0.188 in test [17]. The results for the composite z-score in test [18], in [19] and in [20] were -0.157, 0.0254 and -0.0765, respectively. Further, the z-score in test [8] was 0.128 (inactive); in [12], -23.6 (active); in [13], -16 (active); in test [14], -2.38 (inactive); in test [16], -0.0056 (inactive).
On to `Cc1ccc(S(=O)(=O)N2C[C@@H](C(=O)O)[C@H](Sc3ccccc3)C[C@H]2c2ccccc2)cc1`, for which the composite z-score amounted to 0.265 in [1]; 0.57 in test [2]; 0.172 in test [3]; 1.15 in test [4]; 1.61 in test [5]; 1.3 in test [6]. Moreover, the composite z-score in [7] was 1.12; in test [9] it was 1.56; in test [10], -0.34; in [11], 1.55; in test [15], 3.41; in test [17], 0.237. Moreover, the composite z-score in test [18] stood at 0.228; in [19] it was 0.988; in test [20], 0.0478. Also, the z-score in [8] was -2.97 (inactive); in test [12], -0.552 (inactive); in test [13], 0.972 (inactive); in test [14], -0.727 (inactive); in test [16], -0.385 (inactive).
For the molecule `[N-]=[N+]=Nc1ccccc1C[C@]1(C(=O)NCC(O)CO)N=C(c2ccc(OCCCO)cc2)O[C@H]1c1ccccc1` (stereo not given in full), the composite z-score in [1] is 0.451; in test [2], 0.533; in test [3] it was -0.0328; in [4], 0.0717; in [5] it was 0.641; in test [6], 1.93. Moreover, the composite z-score in test [7] is 0.867; in test [9] it was 1.56; in [10] it was -0.0391; in test [11] it was 0.909; in test [15], 2.2; in [17], 0.322. The composite z-score in [18] was -0.5; in [19], 0.394; in test [20] it was -0.0826. The z-score in [8] is -0.666 (inactive); in test [12] it was 1.25 (inactive); in test [13], 0.0558 (inactive); in test [14], 0.568 (inactive); in test [16], 0.291 (inactive).
With `COc1ccccc1CN1C(=O)c2ccccc2[C@@H](C(=O)NCc2ccccc2)[C@@H]1c1ccc(CO)cc1`, the composite z-score in [1] is -0.232; in test [2] it was 0.939; in test [3], -0.171; in test [4] it was -0.298; in test [5] it was 0.0668; in test [6], 1.1. For the same molecule, the composite z-score in [7] was 1.26; in test [9], 0.635; in test [10], -0.34; in test [11], 0.713; in test [15], 2.33; in [17], -0.26. Moreover, the figures for the composite z-score in test [18], in [19] and in test [20] were 0.286, 0.271 and -0.336, respectively. For the same molecule, the z-score in test [8] was -2.9 (inactive); in test [12], 0.649 (inactive); in [13] it was 0.417 (inactive); in test [14] it was 0.253 (inactive); in test [16], 0.409 (inactive).
